This is an account of results in ChEMBL document CHEMBL2218924, “A broad activity screen in support of a chemogenomic map for kinase signalling research and drug discovery” (Biochem J, 2013).

The target in assay [1] is T1, Ephrin type-A receptor 3 (Homo sapiens) (UniProt P29320).
T1 sequence (whole entry): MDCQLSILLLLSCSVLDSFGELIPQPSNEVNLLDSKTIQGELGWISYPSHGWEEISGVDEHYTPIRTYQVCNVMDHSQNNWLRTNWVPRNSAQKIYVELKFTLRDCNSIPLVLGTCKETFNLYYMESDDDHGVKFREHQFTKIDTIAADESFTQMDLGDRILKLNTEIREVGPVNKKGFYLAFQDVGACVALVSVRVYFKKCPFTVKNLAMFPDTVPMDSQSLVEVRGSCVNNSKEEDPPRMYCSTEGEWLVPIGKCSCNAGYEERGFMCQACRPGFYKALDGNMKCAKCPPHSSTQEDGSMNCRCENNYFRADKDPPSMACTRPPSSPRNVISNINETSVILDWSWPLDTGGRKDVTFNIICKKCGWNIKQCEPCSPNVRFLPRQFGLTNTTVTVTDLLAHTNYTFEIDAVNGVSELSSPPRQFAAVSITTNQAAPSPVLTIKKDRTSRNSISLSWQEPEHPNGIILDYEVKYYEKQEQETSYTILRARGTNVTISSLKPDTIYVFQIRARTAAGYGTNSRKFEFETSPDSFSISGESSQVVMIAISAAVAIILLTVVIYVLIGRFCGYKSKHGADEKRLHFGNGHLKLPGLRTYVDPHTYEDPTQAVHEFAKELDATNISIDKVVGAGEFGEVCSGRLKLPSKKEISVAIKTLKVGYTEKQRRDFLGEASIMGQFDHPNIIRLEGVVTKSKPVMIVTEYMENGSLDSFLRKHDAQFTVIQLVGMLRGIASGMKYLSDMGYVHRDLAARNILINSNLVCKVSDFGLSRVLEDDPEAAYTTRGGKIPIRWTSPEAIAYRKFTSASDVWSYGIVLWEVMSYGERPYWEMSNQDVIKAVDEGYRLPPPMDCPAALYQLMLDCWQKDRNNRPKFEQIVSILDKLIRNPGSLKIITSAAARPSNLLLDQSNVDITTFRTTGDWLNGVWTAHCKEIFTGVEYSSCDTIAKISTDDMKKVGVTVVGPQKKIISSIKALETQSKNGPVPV
To be noted: at 10 µM.

The target in assay [2] is Ephrin type-A receptor 4 (Homo sapiens) (UniProt P54764). The settings on record: at 1 µM.
For assay [3] the target is unchanged. To be noted: at 10 µM.
The target of assay [4] is Ephrin type-A receptor 5 (Homo sapiens) (UniProt P54756). The settings on record: at 1 µM.
The target is the same in assay [5]. The settings on record: at 10 µM.
Assay [6] has as its target Ephrin type-A receptor 7 (Homo sapiens) (UniProt Q15375). To be noted: at 1 µM.
For assay [7] the target is unchanged. To be noted: at 10 µM.
Assay [8] addresses T2, Ephrin type-A receptor 8 (Homo sapiens) (UniProt P29322).
T2 sequence (whole entry): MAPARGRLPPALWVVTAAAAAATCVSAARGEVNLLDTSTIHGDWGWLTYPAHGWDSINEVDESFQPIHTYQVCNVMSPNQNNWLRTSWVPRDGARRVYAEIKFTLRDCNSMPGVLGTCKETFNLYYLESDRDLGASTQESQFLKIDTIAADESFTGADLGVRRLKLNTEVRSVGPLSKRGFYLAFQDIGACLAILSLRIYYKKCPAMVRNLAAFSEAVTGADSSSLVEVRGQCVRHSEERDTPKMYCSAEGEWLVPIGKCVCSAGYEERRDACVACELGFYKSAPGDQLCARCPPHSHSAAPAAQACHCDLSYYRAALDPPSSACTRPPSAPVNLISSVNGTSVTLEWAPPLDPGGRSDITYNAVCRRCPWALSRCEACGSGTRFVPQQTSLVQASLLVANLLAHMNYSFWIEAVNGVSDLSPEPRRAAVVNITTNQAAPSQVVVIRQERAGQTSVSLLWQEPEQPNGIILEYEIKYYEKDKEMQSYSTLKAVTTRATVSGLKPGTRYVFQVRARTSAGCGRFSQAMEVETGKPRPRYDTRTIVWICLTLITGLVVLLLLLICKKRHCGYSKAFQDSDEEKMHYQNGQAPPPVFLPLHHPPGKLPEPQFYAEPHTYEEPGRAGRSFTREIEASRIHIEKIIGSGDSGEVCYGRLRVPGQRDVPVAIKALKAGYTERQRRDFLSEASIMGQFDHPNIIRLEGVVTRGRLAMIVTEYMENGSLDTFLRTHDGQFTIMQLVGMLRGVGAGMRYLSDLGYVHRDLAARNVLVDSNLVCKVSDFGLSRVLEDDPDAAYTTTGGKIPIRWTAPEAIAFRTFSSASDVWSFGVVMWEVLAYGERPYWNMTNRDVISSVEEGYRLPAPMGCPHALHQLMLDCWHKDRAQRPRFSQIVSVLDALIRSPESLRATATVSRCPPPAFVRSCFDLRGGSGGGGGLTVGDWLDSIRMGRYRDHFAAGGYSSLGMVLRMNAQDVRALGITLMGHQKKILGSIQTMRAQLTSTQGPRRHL
The settings on record: at 1 µM.

The target of assay [9] is T2, Ephrin type-A receptor 8 (Homo sapiens). To be noted: at 10 µM.
In assay [10] the target is T3, Ephrin type-B receptor 1 (Homo sapiens) (UniProt P54762).
T3 sequence (whole entry): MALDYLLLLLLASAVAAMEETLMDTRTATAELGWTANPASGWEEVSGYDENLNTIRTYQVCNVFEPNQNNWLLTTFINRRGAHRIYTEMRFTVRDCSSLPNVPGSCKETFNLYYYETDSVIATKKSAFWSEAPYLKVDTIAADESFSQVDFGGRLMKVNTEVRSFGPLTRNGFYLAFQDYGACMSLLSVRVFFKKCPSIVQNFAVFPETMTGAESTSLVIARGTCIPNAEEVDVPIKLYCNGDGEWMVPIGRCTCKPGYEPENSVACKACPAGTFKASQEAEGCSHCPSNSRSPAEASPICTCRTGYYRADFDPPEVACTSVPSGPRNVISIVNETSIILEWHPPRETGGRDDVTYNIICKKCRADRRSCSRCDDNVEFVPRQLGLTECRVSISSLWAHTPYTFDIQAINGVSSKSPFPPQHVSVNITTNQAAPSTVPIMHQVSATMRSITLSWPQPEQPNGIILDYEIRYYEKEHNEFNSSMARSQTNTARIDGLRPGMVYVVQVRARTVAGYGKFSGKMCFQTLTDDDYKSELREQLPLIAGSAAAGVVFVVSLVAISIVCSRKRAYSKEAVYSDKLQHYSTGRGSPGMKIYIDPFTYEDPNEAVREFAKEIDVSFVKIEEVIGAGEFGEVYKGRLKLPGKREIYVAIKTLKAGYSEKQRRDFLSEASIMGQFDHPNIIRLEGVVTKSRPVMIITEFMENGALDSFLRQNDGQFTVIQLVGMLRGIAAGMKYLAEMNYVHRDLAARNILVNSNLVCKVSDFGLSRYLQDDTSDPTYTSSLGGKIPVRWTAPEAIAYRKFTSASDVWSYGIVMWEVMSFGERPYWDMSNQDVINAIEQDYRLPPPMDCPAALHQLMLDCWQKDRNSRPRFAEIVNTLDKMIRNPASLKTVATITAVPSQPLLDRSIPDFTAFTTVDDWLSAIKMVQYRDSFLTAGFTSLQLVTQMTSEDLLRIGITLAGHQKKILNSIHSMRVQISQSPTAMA
The settings on record: at 1 µM.

Chain of Ephrin type-A receptor 7 (Homo sapiens) (Q15375 28-998 limits assumed): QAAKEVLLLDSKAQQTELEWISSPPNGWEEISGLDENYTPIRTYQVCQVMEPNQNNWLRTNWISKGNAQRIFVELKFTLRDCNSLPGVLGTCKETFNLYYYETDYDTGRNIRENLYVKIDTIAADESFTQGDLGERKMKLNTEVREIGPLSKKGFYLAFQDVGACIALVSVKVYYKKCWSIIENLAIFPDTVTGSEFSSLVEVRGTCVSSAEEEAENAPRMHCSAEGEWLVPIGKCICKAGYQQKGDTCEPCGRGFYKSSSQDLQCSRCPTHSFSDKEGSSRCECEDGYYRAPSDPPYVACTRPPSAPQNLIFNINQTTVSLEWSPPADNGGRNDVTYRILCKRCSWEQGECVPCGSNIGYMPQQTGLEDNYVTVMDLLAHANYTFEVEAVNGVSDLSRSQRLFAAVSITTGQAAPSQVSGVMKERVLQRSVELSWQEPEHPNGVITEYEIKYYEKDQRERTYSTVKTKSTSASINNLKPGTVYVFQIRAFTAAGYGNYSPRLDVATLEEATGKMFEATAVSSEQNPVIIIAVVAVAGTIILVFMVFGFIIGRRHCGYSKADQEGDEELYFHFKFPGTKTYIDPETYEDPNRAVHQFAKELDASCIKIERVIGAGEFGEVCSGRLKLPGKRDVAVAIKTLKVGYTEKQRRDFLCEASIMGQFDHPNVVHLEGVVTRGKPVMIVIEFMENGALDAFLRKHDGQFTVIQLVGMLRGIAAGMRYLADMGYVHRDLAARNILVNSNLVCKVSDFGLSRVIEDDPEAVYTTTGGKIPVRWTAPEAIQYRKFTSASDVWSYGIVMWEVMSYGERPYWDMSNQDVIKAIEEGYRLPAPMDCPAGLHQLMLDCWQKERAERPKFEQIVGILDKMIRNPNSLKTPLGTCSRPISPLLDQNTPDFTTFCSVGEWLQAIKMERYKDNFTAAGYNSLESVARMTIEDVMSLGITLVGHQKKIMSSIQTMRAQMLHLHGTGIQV
Chain of Ephrin type-A receptor 5 (Homo sapiens) (P54756 whole entry): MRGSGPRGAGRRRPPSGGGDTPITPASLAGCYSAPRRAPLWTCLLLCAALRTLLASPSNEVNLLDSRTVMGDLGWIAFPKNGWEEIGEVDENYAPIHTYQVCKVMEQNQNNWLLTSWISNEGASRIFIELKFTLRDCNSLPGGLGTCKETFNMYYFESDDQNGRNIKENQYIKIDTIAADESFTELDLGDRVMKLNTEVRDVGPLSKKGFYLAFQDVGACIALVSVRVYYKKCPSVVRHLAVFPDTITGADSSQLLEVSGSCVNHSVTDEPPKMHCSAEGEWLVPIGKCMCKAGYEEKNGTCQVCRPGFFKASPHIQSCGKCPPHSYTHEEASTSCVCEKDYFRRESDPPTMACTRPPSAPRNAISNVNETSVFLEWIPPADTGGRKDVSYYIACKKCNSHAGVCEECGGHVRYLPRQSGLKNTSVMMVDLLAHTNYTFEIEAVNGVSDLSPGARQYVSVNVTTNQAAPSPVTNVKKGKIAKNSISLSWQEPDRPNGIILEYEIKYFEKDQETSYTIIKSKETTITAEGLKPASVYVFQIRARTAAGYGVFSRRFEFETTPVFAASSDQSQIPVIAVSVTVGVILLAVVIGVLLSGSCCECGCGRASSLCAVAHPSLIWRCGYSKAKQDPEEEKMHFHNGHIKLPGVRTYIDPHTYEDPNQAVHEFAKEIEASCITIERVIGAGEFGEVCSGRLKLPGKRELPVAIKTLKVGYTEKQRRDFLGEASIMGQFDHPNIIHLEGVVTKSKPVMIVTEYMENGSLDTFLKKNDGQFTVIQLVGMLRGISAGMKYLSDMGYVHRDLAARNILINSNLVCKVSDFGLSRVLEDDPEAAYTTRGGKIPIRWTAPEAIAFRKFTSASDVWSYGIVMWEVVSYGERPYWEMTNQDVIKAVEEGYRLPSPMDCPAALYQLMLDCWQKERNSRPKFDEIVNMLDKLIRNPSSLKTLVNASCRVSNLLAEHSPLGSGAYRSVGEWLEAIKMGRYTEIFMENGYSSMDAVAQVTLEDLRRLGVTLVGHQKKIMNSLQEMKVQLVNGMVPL
Chain of Ephrin type-A receptor 4 (Homo sapiens) (P54764 whole entry): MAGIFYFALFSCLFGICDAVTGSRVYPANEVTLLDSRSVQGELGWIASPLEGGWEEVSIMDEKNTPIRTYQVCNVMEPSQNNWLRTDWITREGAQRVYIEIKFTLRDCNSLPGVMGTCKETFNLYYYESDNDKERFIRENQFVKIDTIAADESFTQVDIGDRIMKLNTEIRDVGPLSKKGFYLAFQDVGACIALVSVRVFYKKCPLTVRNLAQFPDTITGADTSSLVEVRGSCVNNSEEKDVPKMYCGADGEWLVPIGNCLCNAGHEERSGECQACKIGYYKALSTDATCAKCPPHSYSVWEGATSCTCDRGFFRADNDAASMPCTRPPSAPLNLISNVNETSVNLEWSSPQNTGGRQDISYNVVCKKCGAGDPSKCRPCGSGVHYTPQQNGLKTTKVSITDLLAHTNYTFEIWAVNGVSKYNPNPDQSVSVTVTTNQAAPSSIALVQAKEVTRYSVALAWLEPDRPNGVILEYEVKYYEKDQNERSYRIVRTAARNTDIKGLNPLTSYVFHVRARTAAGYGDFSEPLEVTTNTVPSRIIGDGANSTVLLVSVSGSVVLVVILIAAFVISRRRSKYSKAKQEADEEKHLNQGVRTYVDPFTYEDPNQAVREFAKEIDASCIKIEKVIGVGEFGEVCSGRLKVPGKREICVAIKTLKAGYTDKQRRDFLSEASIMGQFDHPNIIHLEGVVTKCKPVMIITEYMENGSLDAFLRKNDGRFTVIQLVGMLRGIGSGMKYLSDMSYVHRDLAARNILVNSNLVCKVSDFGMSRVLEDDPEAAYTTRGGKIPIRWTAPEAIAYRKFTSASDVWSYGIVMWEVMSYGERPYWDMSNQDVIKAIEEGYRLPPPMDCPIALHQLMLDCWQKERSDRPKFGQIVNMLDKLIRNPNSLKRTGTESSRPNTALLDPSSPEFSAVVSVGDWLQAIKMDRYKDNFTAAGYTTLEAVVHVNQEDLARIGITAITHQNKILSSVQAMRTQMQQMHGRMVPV

In the case of `CCC(=O)Nc1ccc2ncnc(Nc3cccc(Br)c3)c2c1`, the residual activity in [1] stood at 82%; in assay [2] it was 106%; in [3], 92%; in assay [4], 101%; in [5], 99%; in assay [6] it was 92%. The residual activity in assay [7] was 76%; in assay [8] it was 97%; in assay [9], 88%; in assay [10] it was 97%.
